Source: PubChem BioAssay AID743269 (The Scripps Research Institute Molecular Screening Center, 2014)
Several values for one entry are separate records, joined by “and”; a condition that tells them apart may be missing. Equal values may be shown once. Among all 370,000 compounds or so, about 2,400 (0.65%) were called active.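 How the source made its calls: active means inhibition above the screen-wide mean plus 3 SD (cut at about 13% in these data); inactive means the rest.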 This excerpt belongs to a sample that is enriched for actives. A structure can be active in one record and inactive in another.

tested on: HIV-1 integrase (with human LEDGF/p75); test: blockers of LEDGF/p75-dependent integrase strand transfer – biochemical, TR-FRET, high throughput, primary screen (AID 743269); settings: TR-FRET IN-LEDGF/p75 DNA integration, Eu/Cy5; at 3.7 µM; stronger effect = higher value;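 further: signal is the Cy5 over europium emission ratio at 671 and 618 nm; 0% = plate median of compound wells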

| Structure (SMILES) | inhibition |
| --- | --- |
| O=[N+]([O-])c1ccc(NS(=O)(=O)c2ccccc2)c(Cl)c1 | 7.69% (inactive) |
| COC(=O)[C@@]12CCCCC=C1N(CCc1ccc(Cl)cc1)C(=O)[C@H]2CC(=O)NCc1ccc(OC)c(OC)c1 | 2.21% (inactive) |
| Cc1cc(C)nc(NC(=S)N2CCN(c3ccc(C(F)(F)F)cn3)CC2)c1 | 4.81% (inactive) |
| COC(=O)[C@]12C[C@H](CC(=O)NCc3cccc4ccccc34)C(=O)N(CCc3ccc(OC)c(OC)c3)C1=C[C@H](C1CCCC1)O[C@@H]2C | 3.8% (inactive) |
| O=C(Nc1nnc(-c2ccco2)o1)c1ccc(S(=O)(=O)N2CCOCC2)cc1 | 27% (active) |
| FC(F)(F)c1cccc(Cn2ccc3ccc(-c4ccc5ccn(Cc6ccccc6)c5c4)cc32)c1 | 3.37% (inactive) |
| Cc1cc(=O)[nH]c(SCC(=O)Nc2ccc(Cl)cc2C)n1 | 0.96% (inactive) |
| Cc1c(CC(=O)N2CCN(C(=O)C3COc4ccccc4O3)CC2)c(=O)oc2c(O)c(O)ccc12 (stereo unspecified) | 67.8% (active) |
| CCC(CO)Nc1cccc2c1S(=O)(=O)N(Cc1cn(Cc3ccccc3C(F)(F)F)nn1)Cc1ccccc1O2 (stereo unspecified) | -2.25% (inactive) |
| CCCn1c(C)cc(/C=C(\C#N)C(=O)OCC(=O)Nc2cc(OC)c(OC)c(OC)c2)c1C | 4.46% (inactive) |
| COC(=O)CC1CCc2cc(C)cc(C(CC(C)C)NC(=O)[C@H](CC(C)C)NC(=O)OCc3ccccc3)c2O1 (stereo partly specified) | -0.18% (inactive) |
| Cc1ccc(C2=CCN(C)C(=O)N2c2ccc(Cl)cc2)cc1 | 0.69% (inactive) |
| COc1ccc([N+](=O)[O-])cc1NC(=O)COC(=O)/C=C/c1ccco1 | -5.28% (inactive) |
| COC(=O)c1cc(S(=O)(=O)N2CCN(C(=O)C3CCCO3)CC2)cn1C (stereo unspecified) | 8.59% (inactive) |
| Cc1ccc(OCc2nnc(SC/C=C/c3ccccc3)n2Cc2ccco2)cc1 | 1.59% (inactive) |
| CC(C)CNc1cccc2c1S(=O)(=O)N(Cc1cn(Cc3ccccc3C(F)(F)F)nn1)Cc1ccccc1O2 | -0.84% (inactive) |
| Cc1cc2c(c(=O)n1Cc1ccco1)C(c1ccccc1)C(C#N)=C(N)O2 (stereo unspecified) | 42.2% (active) |
| O=C(O)Cn1c(Cc2ccccc2)nc2ccccc21 | -1.98% (inactive) |
| COc1cc(NC(=O)C2CCCN(S(=O)(=O)c3ccc(C(C)(C)C)cc3)C2)cc(OC)c1 (stereo unspecified) | 2.62% (inactive) |
| O=C(Nc1cccc2c1CCCC2)C1CCN(C(=O)NC2CCCCC2)CC1 | -1.21% (inactive) |
| COc1ccccc1-c1cc(C(=O)NCCCn2ccnc2)no1 | 16.7% (active) |

| Structure (SMILES) | inhibition |
| --- | --- |
| Cc1ccc(S(=O)(=O)/N=C(/Nc2ccc3[nH]c(=O)[nH]c3c2)c2ccccc2)cc1 | -0.12% (inactive) |
| CN(C(=O)COC(=O)c1cc(=O)[nH]c2ccccc12)C1CCCCC1 | -9.3% (inactive) |
| Cc1ccccc1NC(=O)C1CCN(c2ncccn2)CC1 | -1.73% (inactive) |
| NS(=O)(=O)c1cccc(NC(=O)COC(=O)/C=C/c2ccco2)c1 | -1.8% (inactive) |
| O=C(CSc1nc2ccccc2n1Cc1ccccc1Cl)N/N=C\c1c[nH]c2ccccc12 | 5.76% (inactive) |
| O=C(Nc1ccc(Br)cc1)OCCN1C(=O)CCC12CCC(c1ccccc1)CC2 (stereo unspecified) | -0.45% (inactive) |
| Cc1ccsc1-c1cc(C(=O)O)c2c(ccc3ccccc32)n1 | 0.22% (inactive) |
| O=C(CC(Cc1ccccc1)C(=O)O)NCCc1ccc2c(c1)OCO2 (stereo unspecified) | -1.84% (inactive) |
| CCOC(=O)c1ccc(Nc2cc3ccccc3c(=O)[nH]2)cc1 | 15.5% (active) |
| CCCCCCCCNS(=O)(=O)/C=C/c1cc(C)ccc1CNC(=O)OC(C)(C)C | -0.25% (inactive) |
| COc1ccc(S[C@]2(C(=O)N(C)C)CC(=O)N(c3ccc(OC)cc3)[C@@H]2c2ccc(OC)cc2)cc1 | 2.73% (inactive) |
| CCN(CC)CCOc1ccc2c(c1)C(=NNC(=O)c1ccccn1)c1cc(OCCN(CC)CC)ccc1-2 | 19.1% (active) |
| O=C(Nc1ccccc1)N1CCN(Cc2nc3ccccc3c(=O)[nH]2)CC1 | -2.46% (inactive) |
| CCOC(=O)[C@]12CCCCC/C=C\1N(Cc1ccc(OC)cc1)C(=O)[C@H]2CC(=O)NCCCN1CCCC1=O | -3.19% (inactive) |
| Cc1cc(C)cc(C(=O)NC(=S)Nc2ccc3[nH]c(=O)[nH]c3c2)c1 | 3.15% (inactive) |
| Cc1ccc(S(=O)(=O)N2CCN(C)CC2)cc1C(=O)NC1CCCCC1 | 2.41% (inactive) |
| Cc1ccc(/C=C/C(=O)Nc2ccc([N+](=O)[O-])c(NC(=O)/C=C/c3ccc(C)o3)c2)o1 | 24.3% (active) |
| COCCCNC(=O)C[C@H]1C[C@@]2(C(=O)OC)C(=C[C@H](C(C)(C)C)O[C@@H]2C)N(Cc2ccc(Cl)cc2Cl)C1=O | 2.76% (inactive) |
| CCOC(=O)c1cccc(NC(=O)CN(C)S(=O)(=O)c2ccc(-c3cocn3)s2)c1 | 2.14% (inactive) |
| COc1ccc(N2CCN(CCNS(=O)(=O)c3ccc(C(C)(C)C)cc3)CC2)cc1 | 1.13% (inactive) |
| COC(=O)[C@]12C[C@H](CC(=O)NCc3ccccc3)C(=O)N(Cc3ccccc3)C1=C[C@H](COCc1ccccc1)O[C@@H]2C | -1.62% (inactive) |

| Structure (SMILES) | inhibition |
| --- | --- |
| CC1CN(/C=C/C(=O)C(F)(F)F)CC(C)O1 (stereo unspecified) | 1.92% (inactive) |
| CCc1cc2c(SCC(=O)Nc3ncc(Cl)c(C)c3Cl)ncnc2s1 | 44.2% (active) |
| O=C(Nc1cccc(Cl)c1)OC1CC2CC1[C@H]1CCCCN1[C@H]2Cc1ccccc1 (stereo partly specified) | -1.12% (inactive) |
| Cc1c(Cl)cnc(NC(=O)COC(=O)C2CCCC2)c1Cl | 3.73% (inactive) |
| COc1ccc(N2CCN(CCNS(=O)(=O)c3ccc(Cl)s3)CC2)cc1 | -1.84% (inactive) |
| CC(=O)OCC1(O)CC23CCC4c5ccoc5CCC4(C)C2CCC1C3 (stereo unspecified) | 36.9% (active) |
| COC(=O)C1CN(CCc2ccccc2)CCS(=O)(=O)N1Cc1cccc(Cl)c1 (stereo unspecified) | 0.85% (inactive) |
| C/C(=N\Nc1ccc(Cl)nn1)c1ccccc1O | -4.19% (inactive) |
| O=C(CNC(=O)c1ccccc1)OC(C(=O)Nc1cc([N+](=O)[O-])ccc1F)c1ccccc1 (stereo unspecified) | -3.25% (inactive) |
| C[C@@H]1COc2cccc(N3CCCC3)c2S(=O)(=O)N1C | -1.59% (inactive) |
| CN(C)c1ccc(N/C=C/C(=O)C(F)(F)F)cc1 | 51% (active) |
| CCc1ccccc1NC(=O)CSc1nnc(-c2cccs2)o1 | 1.45% (inactive) |
| Cc1ccc(-c2cnc(NC(=O)CCC(=O)N(C)Cc3ccccc3)n2C)cc1 | 38.1% (active) |
| CN1CCN(C(=O)/C(=C\c2cccs2)NC(=O)c2cccs2)CC1 | -1.57% (inactive) |
| CCOC(=O)c1csc(NC(=O)C2CCCN(S(=O)(=O)c3ccc(Cl)s3)C2)n1 (stereo unspecified) | 3.42% (inactive) |
| CCOC(=O)[C@]12CCCC3=C1N(CCC3)C(=O)[C@@H](CC(=O)NCC13CC4CC(CC(C4)C1)C3)C2 | 0.85% (inactive) |
| CCn1c(SCC(C)=O)nc2sc3c(c2c1=O)CCCC3 | 4.15% (inactive) |
| CC(=O)c1cc(-c2ccc3ccccc3c2)c(=O)n2c1CCC2 | 0.07% (inactive) |
| C[C@H]1CCC/C=C/C(=O)c2c(O)cc(O)cc2CC(=O)O1 | -2.09% (inactive) |
| COC(=O)C[C@@H]1CC[C@@H]2[C@H](COc3ccc(NC(=O)c4cccc(F)c4)cc3C(=O)N2C)O1 | 7.98% (inactive) |
| COc1ccccc1C(=O)CSc1nnc(-c2ccccn2)n1-c1ccccc1 | -0.35% (inactive) |

| Structure (SMILES) | inhibition |
| --- | --- |
| Cc1ccc(-n2c(SCC(=O)Nc3ccc(S(=O)(=O)Nc4nccs4)cc3)nnc2-c2cccnc2)cc1 | 8.17% (inactive) |
| COc1ccc(-n2c(COc3ccc(C)cc3)nnc2SCC(=O)Nc2ccc(Oc3ccccc3)cc2)cc1 | -0.53% (inactive) |
| O=C(OC1CC2CC1[C@H]1CCCCN1C2=O)N1CCOCC1 (stereo partly specified) | -2.09% (inactive) |
| O=C(c1c[nH]c2ccccc12)N1CCC(Oc2cccnc2)CC1 | 8.82% (inactive) |
| CC(C)(C)NC(=O)C(c1cccnc1)N(C(=O)c1cnco1)c1ccc(C(C)(C)C)cc1 (stereo unspecified) | 0.93% (inactive) |
| CC1C(=O)N(Cc2cn(Cc3ccco3)nn2)CCS(=O)(=O)N1Cc1ccc(-c2cccc(CO)c2)cc1 (stereo unspecified) | 1.97% (inactive) |
| COC(=O)[C@H](C(C)C)N1CCc2nnn(Cc3ccc(C)cc3)c2-c2ccccc2S1(=O)=O | 0.15% (inactive) |
| Cc1nc2ccccc2n1C(=O)N1CCOCC1 | -1.41% (inactive) |
| COc1ccc(C(=O)CSc2nnc(-c3cnccn3)n2-c2ccc(C)cc2)cc1 | 0.86% (inactive) |
| CO/N=C(\C(=O)N[C@@H]1C(=O)N2C(C(=O)O)=C(COC(C)=O)CS[C@H]12)c1csc(N)n1 (stereo in doubt) | 14.1% (active) and 6.2% (inactive) and 17.6% (active) |
| O=C(Cc1coc2ccc3ccccc3c12)NCc1cccs1 | 0.4% (inactive) |
| COc1ccc(-c2c(C(C)=O)c(C)nc3sc4c(=O)n(-c5ccc(C)cc5)nnc4c23)cc1 | -0.97% (inactive) |
| C#CCN([C@H](C(=O)OC)C(C)CC)S(=O)(=O)c1ccccc1Br (stereo partly specified) | 2.37% (inactive) |
| COc1cc(/C=C2\CCCc3c2nc2ccccc2c3C(=O)O)cc(Cl)c1O | 30.4% (active) |
| Cc1ccccc1NC(=O)Cn1nnc(-c2ccccc2F)n1 | 3.47% (inactive) |
| C=CCn1c2ccccc2c2nnc(SCc3[nH]c(=O)[nH]c3C(=O)CCCCC(=O)OCC)nc21 | 43.2% (active) |
| Cc1ccc(S(=O)(=O)N(C)C)cc1NC(=O)COC(=O)C1COc2ccccc2O1 (stereo unspecified) | 1.74% (inactive) |
| COc1ccc2c(c1)c(=Cc1ccc(N(C)C)cc1)c1cc(-c3ccccc3)[n+](C)n12 | 18.8% (active) |
